Shown are actives, neighbours in structure and some others; about 32% of the full set was active somewhere.
CYP2C19 act – cytochrome P450 2C19 (human) activation; recombinant CYP2C19, luciferin-H EGE luminescence; stronger effect = higher value; 0 = fully inhibited enzyme, 1 = untreated enzyme; activation factor at 5 µM; 96,000 tested, under 10 active;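 active = activation factor of at least 2 at 5 µM in the primary screen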;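 note: 0 = wells with 2.5 mM tranylcypromine and 1 = vehicle-only wells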
CYP2C9 inh – human CYP2C9 inhibition; CYP2C9 Supersomes, luciferin-H conversion, luminescence; inhibition, % at 5 µM; 96,000 compounds, 20% hits;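 active = blocking of liver enzyme CYP2C9 beyond about 50% at 5 µM, limit read from the data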
Target sequence (P11712 whole entry, looked up): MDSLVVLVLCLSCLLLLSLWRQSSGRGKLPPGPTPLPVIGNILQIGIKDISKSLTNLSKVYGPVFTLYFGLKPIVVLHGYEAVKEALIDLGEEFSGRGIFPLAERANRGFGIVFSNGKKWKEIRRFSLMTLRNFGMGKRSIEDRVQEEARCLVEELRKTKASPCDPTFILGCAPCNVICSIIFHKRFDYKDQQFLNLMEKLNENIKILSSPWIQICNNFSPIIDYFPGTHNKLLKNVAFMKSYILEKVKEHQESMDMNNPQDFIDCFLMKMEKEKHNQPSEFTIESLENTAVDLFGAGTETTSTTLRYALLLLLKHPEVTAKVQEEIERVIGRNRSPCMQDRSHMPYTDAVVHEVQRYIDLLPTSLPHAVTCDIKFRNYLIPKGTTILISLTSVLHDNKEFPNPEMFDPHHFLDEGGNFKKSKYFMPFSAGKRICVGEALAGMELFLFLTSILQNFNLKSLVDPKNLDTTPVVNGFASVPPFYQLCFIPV
PostGolgi ctrl – yeast control strain growth, post-Golgi counter-screen | efflux-deficient yeast background strain, growth absorbance A615, 16 h | inhibition, % at 10 µM | 98,000 compounds, 5% hits
PostGolgi yeast – growth inhibition of a yeast mutant, post-Golgi transport screen; AID 739; inhibition, % at 10 µM; post-Golgi transport phenotypic cell assay; 98,000 compounds, 0.9% hits;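 note: yeast cells grown in 1536-well plates; yeast grown about 18 h at 30C before absorbance read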
CYP2C19 inh – blocks human cytochrome P450 2C19; CYP2C19 Supersomes, luciferin-H EGE luminescence, 30 min; inhibition, % at 5 µM; 96,000 compounds, 21% hits;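 active = CYP2C19 inhibition above a set limit at 5 µM in the primary screen, cut at about 50% in these data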;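 note: plate controls were negative control wells for no effect and 2.5 mM tranylcypromine positive control for full effect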
CYP2C9 act – increases human cytochrome P450 2C9 activity; P11712; recombinant CYP2C9, luciferin-H conversion, luminescence; stronger effect = higher value; factor 1 = untreated enzyme, 0 = blocked; activation factor at 5 µM; 96,000 compounds, 1.4% hits; AID 1024;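 active = activation factor of 2 or more for CYP2C9 at a 5 µM dose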;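 note: 0 = sulfaphenazole-blocked wells and 1 = vehicle-only wells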
The depositor's hits bear a star; . = no result given. Cut-off read from the data, not from the text of the source, unless noted: active = inhibition above about 30%; inactive = the rest.

SMILES	CYP2C19 act	CYP2C9 inh	PostGolgi ctrl	PostGolgi yeast	CYP2C19 inh	CYP2C9 act
COc1ccc(OC)c(NC(=O)CCN2CCN(c3ccccc3F)CC2)c1	0.2	60*	-2	3	77*	0.4
COc1ccc(-c2nc(-n3c(C)c(C(C)=O)c(C(C)=O)c3C)sc2C)cc1OC	0.9	44	29	-9	9	0.6
CCN1CCN(C2CCN(C(C)=O)CC2)CC1	1.1	-12	.	.	-7	1.1
CCCn1nnnc1-c1cc(Cl)cc(Cl)c1	0.8	-6	13	8	15	1.1
COc1ccc(Cn2c3nc4ccccc4nc3c3c(=O)n(Cc4ccco4)c(C)nc32)cc1	1	26	.	.	0	0.7
O=C1CC(c2ccco2)CC(O)=C1C=Nc1cc(Cl)ccc1O (stereo not given)	0.6	73*	10	20	38	0.3
COc1ccc(Cl)cc1S(=O)(=O)N1CCN(Cc2ccc3c(c2)OCO3)CC1	0.3	30	15	-4	74*	0.7
CCOC(=O)Cc1csc(/C(=N/O)C(N)=O)n1	0.5	39	5	3	46	0.6
Fc1ccc(C2C3=C(Nc4ncnn42)c2ccccc2OC3c2ccncc2)cc1 (stereo not given)	0.1	77*	8	-8	93*	0.2
CN1CCN(C(=O)C2CCN(S(=O)(=O)c3cnc[nH]3)CC2)CC1	1.1	-20	-5	1	-12	1.2
O=C(NCCn1cccc1)c1cccc2ccccc12	0.8	-71	12	4	24	1.7
COc1ccc(S(=O)(=O)NCCC(=O)NCc2ccc(F)cc2)cc1	1	-176	-1	6	1	2.8*
O=c1[nH][nH]c(C(F)(F)F)c1C=NCc1cccc(Cl)c1	0.3	34	7	-2	68*	0.7
N#Cc1c(C(F)(F)F)cc(-c2cccs2)nc1SCc1ccc(Cl)nc1	0.9	56*	4	-5	8	0.4
O=C(O)CCn1c(=O)[nH]c2ccccc2c1=O	1	1	17	-9	1	1
CCc1ccc2[nH]c(=O)c(CN(Cc3ccccc3)C(=O)Nc3ccccc3OC)cc2c1	0.1	90*	71*	19	86*	0.1
CC(=O)COc1ccc2c3c(c(=O)oc2c1C)CCCCC3	0.2	15	21	2	83*	0.9
COc1ccc(/C=N/NC(=O)CCc2c(C)n[nH]c2C)cc1O	0.9	64*	9	-9	10	0.4
Cc1ccc(N(CN2C(=O)C3CC=CCC3C2=O)C(=O)c2ccco2)cc1Cl (stereo not given)	0.5	61*	-6	-6	45	0.4
Cc1cc(Cl)ccc1NC(=O)CSc1nnc(Cc2cccs2)n1Cc1ccco1	0.4	49	25	0	61*	0.5
CCCNS(=O)(=O)c1cccc(C(=O)NC2CCCc3ccccc32)c1 (stereo not given)	0.2	89*	1	0	78*	0.1
O=C(Cc1csc(Nc2nc(=S)[nH]c3ccccc23)n1)NCc1ccc(Cl)cc1	0.4	83*	5	-2	56*	0.2
Cc1ccc(N(C(=O)C2CCC(=O)N2)C2(C(=O)NC3CCCC3)CCCCC2)cc1 (stereo not given)	1	22	10	-1	4	0.8
Cc1cc(C)cc(N(CC(=O)NC2CCC(C)CC2)S(=O)(=O)c2c(C)noc2C)c1 (stereo not given)	1	12	-5	2	5	0.9
O=C(Nc1nccs1)c1nc(-c2ccccc2)n(-c2ccccc2)n1	1	-5	30	-7	-4	1
SMILES	CYP2C19 act	CYP2C9 inh	PostGolgi ctrl	PostGolgi yeast	CYP2C19 inh	CYP2C9 act
CCn1c(O)c(/C=N/N=C/c2ccccc2)c2ccc(C3=NNC(=O)CC3)cc21	0.6	64*	48*	3	42	0.4
CCOc1ccc(N2C(=O)CC(N3CCN(c4ccccc4F)CC3)C2=O)cc1 (stereo not given)	1.1	0	10	6	-13	1
N#C/C(=C\c1ccc(N2CCCC2)c([N+](=O)[O-])c1)c1nc2ccccc2[nH]1	0.7	20	7	1	31	0.8
Cc1ccc(S(=O)(=O)Cc2ccc(C(=O)N3CCCC3)o2)cc1	0.4	19	-2	1	58*	0.8
COc1ccc(C(=O)OCC(=O)Nc2ccc(F)c(F)c2F)cc1OC	0.9	-1	11	-20	12	1
Cc1ccc(NC(=O)CS(=O)CC(=O)NCC2CCCO2)cc1 (stereo not given)	1	11	4	-3	2	0.9
CCOC(=O)/C(N=Nc1ccc(Cl)cc1)=C(/O)c1ccc([N+](=O)[O-])cc1	1	0	2	8	-4	1
CC1Cc2ccccc2N1C(=O)CSc1nnnn1C (stereo not given)	0.6	-7	1	-2	43	1.1
CC1CCN(C(=O)CSc2nnc(CNC(=O)COc3ccc(Cl)cc3)o2)CC1	0.3	57*	9	-5	67*	0.4
CCN(CC)c1nc(N)nc(N(c2ccccc2)c2ccccc2)n1	1	24	53*	-8	-3	0.8
O=C(O)c1c(-c2ccccc2)c2oc3ccccc3c2[nH]c1=O	1.1	-4	5	-5	-13	1
Cc1onc(-c2c(Cl)cccc2Cl)c1C(=O)N1C=CC(C(F)(F)F)=NCC1	0.4	33	0	-7	59*	0.7
Cc1ccc(-c2cc(C(F)(F)F)c(C#N)c(SCCC#N)n2)o1	1.1	0	-2	-10	-6	1
Cc1cccc(NC(=O)C2CCCN2S(=O)(=O)c2cccc3cccnc23)c1 (stereo not given)	0.7	70*	20	-2	27	0.3
Fc1cccc(Cl)c1-c1nnc2ccc(N3CCOCC3)nn12	0.6	49	-4	6	42	0.5
Cc1nnc(SCC(=O)Nc2ccc3c(c2)OCCO3)n1N	1	-3	-1	-14	-2	1
COc1ccc(C2NC(=O)NC3=C2CCc2ccccc23)cc1 (stereo not given)	0.2	16	8	4	81*	0.8
Cc1ccc(S(=O)(=O)NC(CC(=O)NC2CCCC2)c2ccco2)cc1 (stereo not given)	0.4	33	2	6	58*	0.7
CCOC(=O)CSc1nnc(-c2ccco2)n1-c1ccccc1	0.6	28	5	-5	38	0.7
COc1ccccc1N1CCN(C(=O)Cn2nnc(-c3ccncc3)n2)CC1	0.7	46	-2	-10	26	0.5
O=C(CCCc1c[nH]c2ccccc12)N1CCOCC1	0.3	-28	-8	7	67*	1.3
COc1ccc2cc(CN(Cc3ccco3)Cc3nnnn3C3CCCCC3)c(=O)[nH]c2c1	0.2	87*	9	-5	84*	0.1
Cc1ccc(C)n1-c1ccc(-n2cnnn2)cc1	0.3	20	11	4	74*	0.8
c1ccc(COc2ccc(OCCCn3cncn3)cc2)cc1	0.1	96*	-4	0	94*	0
